Assay outcomes from PubChem.
KKLEB tox: counter-screen for CF NF-kB inhibitors: cytotoxicity | KKLEB CF airway cells viability, ATPlite luminescence, overnight; active compounds read low; cells stimulated with P. aeruginosa culture filtrate | activity change (cytotoxicity), % at 5 µM | hit rate 0.36% among 360,000;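 active = corrected activity change at or below -50% at 5 µM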
CF NFkB inh: cystic fibrosis NF-kB activation inhibition. KKLEB NF-kB-GFP reporter, PAF-induced, GFP fluorescence overnight. inhibition, % at 5 µM. hit rate 0.86% among 360,000. AID 588850;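 active = at least 50% inhibition at 5 µM, scaled per plate between neutral and stimulator controls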;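 also: PAF is a Pseudomonas aeruginosa culture filtrate used as stimulus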
HIF-2a inh: HIF-2a inhibition | 786-0 RCC cells HIF-2a reporter, luciferase luminescence, overnight | inhibition, % at 18.8 µM | hit rate 0.72% among 360,000 | AID 624352;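 active = inhibition of the luminescence signal of 40% or more relative to plate controls, in a single-dose primary screen at 18.75 µM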
TWEAK-Fn14 inh: TWEAK-Fn14 signaling inhibition; TWEAK-stimulated Fn14 reporter cells, luciferase luminescence, 8 h; inhibition, % at 10 µM; hit rate 2% among 360,000; AID 1159606; in the data active = inhibition above about 50%
Peg3 promoter: reduces Peg3 promoter-driven luciferase expression in HeLa; HeLa PEG-Prom luciferase reporter, luminescence, overnight; inhibition, % at 20 µM; hit rate 1.7% among 360,000; AID 588405;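 active = inhibition of at least 50% at 20 µM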
TROY signal inh: inhibitors of TROY-dependent NF-kB signaling; Q293 LMP1-TROYcd NF-kB luciferase reporter, 4 h; inhibition, % at 10 µM; hit rate 0.98% among 360,000;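 active = compounds whose plate-normalised and pattern-corrected inhibition of the luciferase reporter signal at the single screening dose is 50% or more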
CF NFkB inh conf: CF NF-kB inhibition confirmation, single concentration; shares compounds with CF NFkB inh; KKLEB CF airway cells, PAF-induced NF-kB-GFP fluorescence, overnight; inhibition, % at 5 µM; hit rate 64% among 1,300; AID 602472; in the data active = inhibition above about 40%;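 also: stimulus PAF is a Pseudomonas aeruginosa filtrate and not platelet activating factor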
HIF-2a conf: HIF-2a inhibition, single concentration confirmation | AID 651580 | 786-0 RCC cells, HIF-2a luciferase reporter luminescence, overnight | hit rate 56% among 1,800 | inhibition, % at 18.8 µM | shares compounds with HIF-2a inh;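 active = mean inhibition across four replicates of at least 40 percent at the single tested concentration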
HIF-1a cs: counter-screen for HIF-2a inhibitors: HIF-1a inhibition in MiaPaCa-2 cells; hit rate 72% among 1,800; MiaPaCa-2 HIF-1a luciferase reporter, desferoxamine, overnight; inhibition, % at 18.8 µM; shares compounds with HIF-2a inh;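 active = mean inhibition of the reporter signal across four replicates at the single tested dose of 50% or more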
Hits are given with their value; - = inactive; . = not tested or not shown. Only some compounds are listed: those with a hit (about 4% of all), similar ones and a draw of the others.

SMILES	KKLEB tox	CF NFkB inh	HIF-2a inh	TWEAK-Fn14 inh	Peg3 promoter	TROY signal inh	HIF-2a conf	HIF-1a cs	others
COc1ccc(/C=C2/C(=O)NC(=S)N(C3CC3)C2=O)cc1CN1C(=O)c2ccccc2C1=O	-	-	-	-	-	-	.	.
Cc1nc2cc(-c3ccc(Cl)cc3)nn2c(C)c1CCC(=O)N1CCC2(CC1)OCCO2	-	-	81	-	-	-	89	68
Cn1c(=O)c2c(nc(N/N=C/c3c(O)n(C4CCCCC4)c(=S)[nH]c3=O)n2C)n(C)c1=O	-	-	-	-	-	-	.	.
Nc1ccc(CC(N)c2csc(Nc3ncccn3)n2)cc1 (stereo not given)	-	-	-	-	-	-	.	.
Cc1cc(C=C(C#N)C#N)ccc1N1CCCC1	-	-	-	-	-	-	.	.
CCc1ccc(CN2CCN(Cc3ccc(SC)cc3)CC2)cc1	-	-	-	-	-	-	.	.
COc1ccc(-n2nnnc2C(c2cccs2)N2CCC(n3c(=O)[nH]c4ccccc43)CC2)cc1 (stereo not given)	-	79	-	-	71	-	.	.	CF NFkB inh conf=97
O=c1[nH]c2ccccc2n1C1CCN(C(c2cccc3ccccc23)c2nnnn2Cc2ccccc2)CC1 (stereo not given)	-	86	-	53	81	-	.	.	CF NFkB inh conf=105
CCCCN1C(=O)C(C2c3ccccc3C(=O)N2Cc2ccccc2)C(=O)NC1=S (stereo not given)	-	-	-	-	-	-	.	.
Brc1ccc2c(c1)-n1nncc1CN(CC1CCCCC1)C2	-	-	-	-	-	-	.	.
CN1CC2CN(Cc3ccccc3)S(=O)(=O)C2C1 (stereo not given)	-	-	-	-	-	-	.	.
CCOC(=O)[C@]12Cc3cc(Cl)ccc3[C@H]1N(C(C)C)C(=O)c1ccccc12	.	.	90	78	.	-	95	104
CN(C)c1ccc(/C=C/[N+](=O)[O-])cc1	-	-	-	-	-	-	.	.
N#CC(C#N)=Cc1ccc(O)c(O)c1	-	-	-	-	-	-	.	.
CCOC(=O)[C@]12Cc3cc(Cl)ccc3[C@H]1N(CC(=O)OC)C(=O)c1ccccc12	.	.	81	80	.	-	94	104
CC1CC(C)CC(C)C(O)C(C#N)=CC=CCC(C2CCCC2C(=O)O)OC(=O)CC(O)C(C)C1 (stereo not given)	-	86	78	100	51	81	76	104
CCCCCn1c(=O)c(C(=O)NCc2ccncc2)c(O)c2ccccc21	-	-	46	-	-	-	-	-
COc1ccc(OC)c(-n2c(O)c(C=Nc3c(C)n(C)n(-c4ccccc4)c3=O)c(=O)[nH]c2=S)c1	-	-	-	-	-	-	.	.
CNC(=O)Nc1ccc(C(=O)N/N=C\C23CC[C@@H](O)CC2(O)CC[C@@H]2[C@@H]3CCC3(C)C(C4=CC(=O)OC4)CCC23O)cc1 (stereo not given in full)	-	-	-	-	-	-	.	.
CCCCN1C(=O)/C(=C/C=C/c2ccco2)C(=O)NC1=S	-	-	-	-	-	-	.	.
O=c1[nH]c2ccccc2n1C1CCN(C(c2nnnn2C2CCCC2)C2CC2)CC1 (stereo not given)	-	-	-	-	-	-	.	.
N#CCCn1cc(C(=O)O)c(-c2cccc([N+](=O)[O-])c2)n1	-	-	-	-	-	-	.	.
CC(C)(C)n1nnnc1C(C1CC1)N1CCC(n2c(=O)[nH]c3ccccc32)CC1 (stereo not given)	-	-	-	-	-	-	.	.
CCC(C)C1NC(=O)C2CCCN2C(=O)C(CC(C)C)OC(=O)CCNC(=O)C(C)N(C)C(=O)C(C(C)C)N(C)C1=O (stereo not given)	-	-	-	-	-	-	.	.
COCCCNC(=O)c1c(NC(=O)c2ccco2)n(Cc2ccccc2)c2nc3ccccc3nc12	-	-	-	-	-	.	.	.
SMILES	KKLEB tox	CF NFkB inh	HIF-2a inh	TWEAK-Fn14 inh	Peg3 promoter	TROY signal inh	HIF-2a conf	HIF-1a cs	others
N#CC1c2ccccc2-n2nncc2CN1Cc1cc(Cl)cc(Cl)c1 (stereo not given)	-	90	93	107	96	91	98	107	CF NFkB inh conf=116
O=[N+]([O-])c1ccc(N2CCOCC2)c2c1no[n+]2[O-]	-92	84	69	103	96	-	58	101
CCOC(=O)[C@]12Cc3cc(OC)ccc3[C@H]1N(C(C)C)C(=O)c1cc(OC)ccc12	.	.	52	-	.	52	90	96
CC(=O)O[C@@H]1CC[C@]2(C)C3CC[C@@]4(C)C(C[C@@H](O)[C@@H]4O)C3[C@@H](OC(C)=O)C[C@H]2C1 (stereo not given in full)	-	-	-	-	-	-	.	.
CNC(=O)Oc1c(C)[nH]ccc1=O	-	-	-	-	-	-	.	.
C=C1C(=O)OC2CC3(C)OC3C3OC3C3=CC(OC3=O)C12 (stereo not given)	-	88	61	-	96	-	68	-	CF NFkB inh conf=61
OC12Oc3ccccc3C=C1N1CCC2CC1 (stereo not given)	-	-	-	-	-	-	.	.
C[C@]12CCC3C(CC[C@H]4C[C@H](OC(=O)c5cccnc5)CC[C@]34C)C1CCC2=O (stereo not given in full)	-	-	-	-	-	-	.	.
C=CCCC[C@@H]1OC(=O)CNC(=O)C([C@@H](C)CC)NC(=O)[C@@H]2CCCN2C(=O)C([C@@H](C)CC)OC(=O)[C@H](Cc2ccccc2)N(C)C(=O)[C@H](C(C)C)NC(=O)C1(C)C (stereo not given in full)	-	-	82	-	-	-	-	104
CCCCCN1C(=O)c2cc(OC)ccc2[C@@]2(C(=O)OCC)Cc3cc(Cl)ccc3[C@@H]12	.	.	80	77	.	52	97	105
N#CSCC(=O)N1c2ccccc2CCc2ccccc21	-	59	41	-	-	-	-	72
CCOC(=O)[C@]12Cc3cc(Cl)ccc3[C@H]1N(C1CCCCC1)C(=O)c1ccccc12	.	.	85	90	.	57	97	105
CC1OC(OC2C=C3CCC4C(CCC5(C)C(c6ccc(=O)oc6)CCC45O)C3(C)CC2)C(O)C(OC2OC(CO)C(O)C(O)C2O)C1O (stereo not given)	-62	95	70	86	98	-	-	105
Cn1cnc(CCN)c1	-	-	-	-	-	-	.	.
O=C1NC2C(O)C(O)C(O)C(O)C2c2cc3c(c(O)c21)OCO3 (stereo not given)	-	86	66	99	99	81	70	105
